Pf Dd2 inh: qHTS Primary assay for Inhibitors of Plasmodium falciparum Dd2 growth in vitro. hit rate 4.3% among 120,000. AID 1347417, 2020. Potency, µM (titrated, usually from 28.9 µM), for the others: top-dose activity, negative = inhibition, actives largely listed as inhibitors. P. falciparum Dd2 growth, SYBR Green, 72 h; active means well fitted inhibition curve with a large enough effect;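 further: plate controls were DMSO vehicle for no effect and reference drug for full effect; nearly all actives have a fitted effect of over 65% in size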
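Infected erythrocytes (Dd2, 0.3% parasitemia, 2.5% hematocrit final) are added to compound in RPMI-1640/Albumax II medium, grown 72 h at 37C in low oxygen, then lysed with saponin/Triton-X containing SYBR Green and read by fluorescence.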
* hit, by the source's call; i = inactive; [ ] = another dose, or the depositor's remark. Many of the other results were omitted from the sample, so hits are more common in it than they were. Potency means the concentration at half of the fitted maximal effect.

SMILES | Pf Dd2 inh
CC(=O)NC1(C)CCCN(Cc2cccc(-c3ccccc3)c2)C1 (stereo not drawn) | 8.9µM*
Cc1cc(C)c(CNC(=O)C2CCCN(c3cnn(Cc4ccccc4)c(=O)c3)C2)c(C)c1 (stereo not drawn) | -11%
COc1cccc(NC(=O)N[C@H]2CCN(C(=O)c3cccn3C)[C@@H]2C(=O)N[C@@H](Cc2cccs2)C(N)=O)c1 | i
CN1C(=O)[C@H]2CN(Cc3ccc4[nH]ccc4c3)C[C@H]2C1=O | i
CC(=O)c1ccc(N2CCN(C(=O)c3ccc(Cn4c(=O)[nH]c5ccccc5c4=O)cc3)CC2)cc1 | 7.9µM*
CCCN1CCC2(Cc3ccccc3CN(C(=O)CCCC(=O)O)C2)C1 (stereo not drawn) | -2%
N#Cc1cccc(NC(=O)NC[C@H]2C[C@@H]3CCN2C[C@@H]3CN2CCSCC2)c1 | -3%[44.1 µM]
COc1ccc(OC)c(-c2cc(Cl)c3c(c2)CC(CNC(=O)c2c(F)cccc2F)O3)c1 (stereo not drawn) | 6%
COc1ccc2c(c1)c1c(c(=O)n(-c3ccc(F)c(Cl)c3)c(=O)n1Cc1ccccc1F)n2C | 16%
Cc1cc2c(c(=O)n(-c3ccccc3)c(=O)n2CC(=O)N(C)c2ccccc2)n1C | 9%
Cc1nn(-c2ccc(F)cc2)c(Oc2ccccc2F)c1CCC(=O)NCc1ccco1 | -6%
CN1C(=O)c2cccn2CC1C(=O)Nc1ccc(N2CCOCC2)cc1 (stereo not drawn) | -7%
O=C(Nc1cccc(F)c1)N1CCC(O)(c2csc(CN3CCOCC3)n2)CC1 | -6%[44.1 µM]
Cn1cc(C(=O)N2CCC(N(Cc3ccccc3)C3CCOCC3)CC2)cn1 | i
CN(Cc1ccccc1)C[C@H]1CN2CC[C@H]1C[C@@H]2CNC(=O)c1ccc(C(F)(F)F)cc1 | i
COCCN1CC(CO)C2(CCN(C(=O)COc3ccccc3)CC2)C1 (stereo not drawn) | -19%
CCOC(=O)c1[nH]c(C)c(CCC(=O)Nc2cc(C)ccc2OC)c1C | -22%
c1ccc(-c2ccc3ncc(Nc4cccnc4)n3n2)cc1 | 1.6µM*
Cc1cncc(C(=O)N2C[C@@H](COc3ccccc3)[C@H](C(N)=O)C2)c1 | -3%
O=C1CN=C(c2ccccc2)c2cc(Cl)ccc2N1Cc1ccc(Cl)cc1 | 8.9µM*
Cc1cccc(CN2CCc3nc(N4CCN(C)CC4)[nH]c(=O)c3CC2)c1 | i[5.79 µM]
COc1ccc(CNC(=O)c2nnn3cc(C)[nH]c(=O)c23)cc1 | -28%
Cn1nc2n(c1=O)CCN(C(=O)CC1=CCCCC1)CC2 | 2%
Cc1nc(-c2ccc(F)cc2)cc([C@H]2CN3CC[C@H]2C[C@@H]3CNC(=O)c2ccco2)n1 | i
COc1cccc(C2C(C(=O)Nc3ccccc3OC)=C(C)Nc3nc4ccccc4n32)c1 (stereo not drawn) | 7.1µM*
SMILES | Pf Dd2 inh
Cc1ccc(-n2c(=O)c3cccnc3n2CC(=O)NCc2ccc(Cl)cc2)cc1 | -6%
CCOc1ccc(NC(=O)N(Cc2cn(CC)c3ccccc23)C2CCCCCC2)cc1 | 10µM*
COCc1nnc(NC(=O)CC[C@H]2NC(=O)c3ccccc3NC2=O)s1 | -8%
COc1ccccc1C(=O)N1c2ccccc2C(C)(c2ccc(Cl)cc2)CC1(C)C (stereo not drawn) | 8.9µM*
CCn1cc(S(=O)(=O)c2ccc(OC)cc2)c(=O)c2cc(F)c(N3CCCCCC3)cc21 | -24%
O=C(NC[C@H]1COCc2nc3ccccc3n21)c1ccc(Cl)cc1 | i
CCOc1ccc2c(n1)CCN(C(=O)Cc1cccc(C)c1)C2 | 10µM*
Cc1cc(Nc2cccc(F)c2)n2nc(-c3ccco3)nc2n1 | -16%
Cc1cccc(CN2CCCC(COc3ccccc3C(=O)N3CCOCC3)C2)c1 (stereo not drawn) | 0%
COCCNC(=O)C(C)[C@@H]1CC[C@@]2(C)CC[C@H](NC(=O)c3ccccn3)[C@@H](C)[C@@H]2[C@H]1O (stereo partly drawn) | i
COc1ccc(N(C)C(=O)c2cc3c(s2)-c2ccccc2OC3)cc1 | -4%
NCCCC(=O)N1CCCC2(Cc3ccccc3CN2C(=O)c2cccc(Cl)c2)C1 (stereo not drawn) | -17%
Cc1cc(C)n(-c2nc3ccccc3nc2Nc2ccc(C(C)C)cc2)n1 | -10%
N[C@@H]1CC[C@H](C(=O)N2CCC(c3nccn3Cc3ccncc3)CC2)C1 | 0%
O=C1NC(=NC2CCCCC2)C2(CCN(CC3CCCCC3)C2)N1c1cc(F)cc(F)c1 (stereo not drawn) | 5µM*
CN(CCC(O)c1ccccc1)Cc1cn(-c2ccccc2)nn1 (stereo not drawn) | 8.9µM*
COCCN1CC2(CCCN(C(=O)NCCc3cccs3)C2)CCC1=O (stereo not drawn) | 9%
O=C1CC(c2ccccc2)N(C(=O)C2CC2)CCCN(S(=O)(=O)c2ccccc2)CCN1 (stereo not drawn) | -6%
COC(=O)N1CCn2ncc(C(=O)Nc3ccc(Cl)cc3Cl)c2C1 | -3%
Cc1ccc(CNC(=O)C2CCN(C(=O)c3nnn4cc(C)[nH]c(=O)c34)CC2)cc1 | i
CCN(CC)C(=O)C[C@@H]1c2nc(NC(=O)c3ccc(F)cc3)sc2C[C@@H]2[C@](C)(CO)[C@H](O)CC[C@]21C | -12%
CN1CC2(CCCN(Cc3cc(F)ccc3-n3cccn3)C2)OC1=O (stereo not drawn) | -7%
CCOc1ccc(C2=C(C(C)=O)Sc3nnc(C)n3N2C(C)=O)cc1 | 1.1µM*
Clc1ccc(Nc2cnc3ccc(-c4ccccc4)nn23)nc1 | i
COCC1CN(C)CC12CCN(C(=O)NC1CCCCC1)CC2 (stereo not drawn) | 21%
SMILES | Pf Dd2 inh
CC1CCN(C[C@H]2CN3CC[C@H]2C[C@@H]3CNS(C)(=O)=O)CC1 | 11%[44.1 µM]
CN1CCOC[C@H]2CCNC[C@H]21 | -2%
COc1cc2c(cc1OC)C(CNC(=O)CC(C)C)N(C(=O)Nc1cccc(F)c1)CC2 (stereo not drawn) | i
CCOC(=O)C1=C(CN(CC)Cc2ccccc2)NC(=O)NC1c1ccc(OC)cc1 (stereo not drawn) | i
COc1ccc(C(=O)N2CCC(n3cc(-c4nc(C5CC5)no4)nn3)C2)cc1F (stereo not drawn) | -12%
O=C(NC1CC(c2nnc(CO)n2C2CC2)C1)c1n[nH]c2c1COCC2 (stereo not drawn) | -14%
Cc1nc(-c2ccccc2)cc([C@H]2CN3CC[C@H]2C[C@@H]3CNC(=O)C2CC2)n1 | i
CCOc1ccccc1CN1CCCCCCNC(=O)[C@@H]2CCC[C@@H]21 | 2.8µM*
O=C(Nc1c(C(=O)N2CCN(c3ccccc3F)CC2)oc2ccccc12)c1ccccc1F | -22%
CCn1ccc(C(=O)N2CCC(N3C[C@H](O)C[C@H]3C(=O)NCc3cccc(OC)c3)CC2)n1 | i
COc1c(F)ccc(C(=O)NC2CC(=O)N(CCc3ccc(F)cc3)C2)c1F (stereo not drawn) | 15%
CN1Cc2cccn2CC1CNC(=O)Cc1cccc(F)c1 (stereo not drawn) | -25%
Cc1ccc(CN2C(=O)NC3(CCN(C(=O)c4cccc(Cl)c4)C3)C2=O)cc1 (stereo not drawn) | i
O=C1[C@H]2CN(Cc3cccs3)C[C@H]2C(=O)N1Cc1ccc2c(c1)OCO2 | -23%
COCc1ncc(C)n1CCNC(=O)c1n[nH]c(=O)c2ccccc12 | 16%
O=C(C1CCCC1)N1CC2(CCCCN2C2COC2)Cc2ccccc21 (stereo not drawn) | 21%
COc1ccccc1C(=O)Nc1c(C(=O)N2CCN(c3ccc(F)cc3)CC2)oc2ccccc12 | 50%
CN1CCN(Cc2cnn(-c3cccc(Cl)c3)c2)CC1CCO (stereo not drawn) | 14µM*
Cc1cc(CN2CCC3(C2)NC(=O)c2ccccc2O3)no1 (stereo not drawn) | -18%[44.1 µM]
COC(=O)c1sc(-c2ccccc2)cc1NC(=O)c1cccc(F)c1 | i[5.79 µM]
CC[C@H]1CN(C(=O)c2ccnc(Cl)c2)CC[C@H]1CC(=O)N(C)CC#N | 26%[44.1 µM]
Cc1cc(C)cc(NC(=O)CN2C(=O)CN=C(c3ccccc3)c3cc(Cl)ccc32)c1 | -18%
